From PubChem BioAssay (NCI)
About 79,000 compounds went through this panel and 15% of them were active in at least one assay; those are over-represented in the sample as a whole. The source made the active and inactive calls. Rule as the data show it: active = growth inhibition above about 70%; inactive = the rest.

Experiment: NCI Yeast Anticancer Drug Screen. Data for the rad50 strain (AID 155);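 also: 0% = growth of vehicle-only cultures of the same strain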
Settings: S. cerevisiae rad50 strain growth inhibition, active compounds read high
Procedure: Growth inhibition of yeast strains with defined genetic alterations is measured as a screen for potential anti-cancer activity. Selected strains with alterations in DNA damage repair or cell cycle control were exposed to compounds and growth inhibition was measured relative to vehicle treated controls. The strain used in this assay is rad50

[1] = at 5.0 µM (retest, dose inferred, filed as 0.5)
[2] = at 50.0 µM (retest, dose inferred, filed as 5.0)

Structure (SMILES) | growth inhibition (at 1.2 µM) | growth inhibition (at 3.7 µM) | growth inhibition [1] | growth inhibition (at 11.0 µM) | growth inhibition (at 33.0 µM) | growth inhibition [2] | growth inhibition (at 50.0 µM) | growth inhibition (at 100.0 µM)
c1ccc(N2N=C3N(c4ccccc4)C2N3c2ccccc2)cc1 | 1% (inactive) | 7% (inactive) | 43% (inactive) | 26% (inactive) | 70% (active) | 97% (active) | 81% (active) | 92% (active)
Cc1ccc(N=Nc2ccc(O)c(C)c2)cc1 | 9% (inactive) | 18% (inactive) | 38% (inactive) | 95% (active) | 98% (active) | 56% (inactive) | 91.2% (active) | 94% (active)
Clc1c(Cl)c(Cl)c2n[nH]nc2c1Cl | -13% (inactive) | -21% (inactive) | 100% (active) | -9% (inactive) | 14% (inactive) | 100% (active) | 60.1% (inactive) | 75% (active)
COc1cc(CNc2ccc(C(C)C)cc2)cc(OC)c1OC | 13% (inactive) | 0% (inactive) | -1% (inactive) | -2% (inactive) | -19% (inactive) | -3% (inactive) | 32.5% (inactive) | 73% (active)
C=Cc1cnc([N+](=O)[O-])n1C | 3% (inactive) | 17% (inactive) | 23% (inactive) | 52% (inactive) | 86% (active) | 87% (active) | 78.5% (active) | 94% (active)
